Here are results for eight compounds from the supplement of paper PMC13380429.

Experiment [1] has as its system Vero E6 infected with SARS-CoV-2. The experiment can be described thus: morphology score (similarity to uninfected cells); higher = more like uninfected cells. To be noted: 24 h.
Experiment [2] has the same test system. The experiment can be described thus: SARS-CoV-2 infection rate relative to infected DMSO; higher = more infection, active = 60 or less. To be noted: 24 h.

For the compound `CCC[C@@H](NC(=O)N1C(=O)C(CC)(CC)[C@@H]1Oc1ccc(C(=O)N2CCN(C)CC2)cc1)c1ccc2c(c1)OCO2` (10 µM), in experiment [1], the morphology score amounted to 0.171. Also, the SARS-CoV-2 infection rate in experiment [2] is 109% (inactive).

The compound `OCC(CO)N[C@H]1C[C@](O)(CO)[C@@H](O)[C@H](O)[C@H]1O` [voglibose] (10 µM) showed a morphology score in experiment [1] of -0.105. The SARS-CoV-2 infection rate in experiment [2] is 106% (inactive).

With `O=C(NC[C@H](O)CO)c1ccncc1Nc1ccc(I)cc1F` (0.833333 µM), in experiment [1], the morphology score was -0.139. In addition, in experiment [2], the SARS-CoV-2 infection rate is 114% (inactive).

With `CO/N=C1/C[C@@H](C(=O)NC[C@@H](O)c2ccccc2)N(C(=O)c2ccc(-c3ccccc3C)cc2)C1` [OT-R-antagonist-1] (10 µM), the morphology score in experiment [1] worked out at 0.118. In addition, the SARS-CoV-2 infection rate in experiment [2] was 98.5% (inactive).

Turning to `CCCCC(=O)O[C@H]1CC[C@H]2[C@@H]3CCc4cc(O)ccc4[C@H]3CC[C@]12C` (10 µM), the morphology score in experiment [1] is -0.00932. Moreover, the SARS-CoV-2 infection rate in experiment [2] is 89% (inactive).

`CN[C@H](C(=O)N[C@H](C(=O)N(C)[C@H](/C=C(\C)C(=O)O)C(C)C)C(C)(C)C)C(C)(C)c1ccccc1` [taltobulin] (10 µM) yielded a morphology score in experiment [1] of -0.171. Further, in experiment [2], the SARS-CoV-2 infection rate is 98% (inactive).

`O=C(O)COCCN1CCN(C(c2ccccc2)c2ccc(Cl)cc2)CC1` (stereo unspecified) [cetirizine] (10 µM) registered a morphology score in experiment [1] of 0.153. In addition, the SARS-CoV-2 infection rate in experiment [2] is 98.2% (inactive).

On to `N[C@@H](CC(=O)Nc1ccc(Oc2cc(F)c(F)cc2Br)cc1)C(=O)O` (10 µM), for which, in experiment [1], the morphology score is 0.233. Moreover, the SARS-CoV-2 infection rate in experiment [2] is 98% (inactive).
